Experimental data: PubChem BioAssay (Tox21)
A number with no mark means an inactive call. Results filed as inconclusive are left out. A call without a number means that no potency is given here. The source made the active and inactive calls. Calls come from the whole dose curve; as a rule, active = well fitted curve in the direction sought with a large enough effect in the repeat runs; inconclusive = weak or mixed curves; inactive = no such curve, though single readings can be large; an effect the other way counts as inactive or inconclusive.

Assays:
[1] = qHTS RealTime-Glo MT Cell Viability Assay in HEK293 cells - 0 hour (AID 1224880); note: top concentration of the series differs between compounds; nearly all actives have a fitted effect of over 45% in size
Method in brief: (§1)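 Real-time viability in HEK293: signal arises when living cells convert a prosubstrate for NanoLuc in the medium, so luminescence tracks viable cell number. Compound (23 nL, DMSO) added 5 h post-seeding; kinetic reads at 0–40 h, 37 C.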

[2] = A CellTox Green Cytotoxicity Assay to monitor cytotoxicity in HEK293 cells - 32 hour (AID 1224881); note: nearly all actives have a fitted effect of over 40% in size; note: potency is the fitted concentration of half-maximal effect
Method in brief: (§2)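 Cells (HEK293, 600/well) and dye reagent are dispensed together. After 5 h at 37 C, 23 nL compound is pinned in. Plates stay at 37 C for 40 h with fluorescence read at 0h, 8h, 16h, 24h, 32h and 40h.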

[3] = A CellTox Green Cytotoxicity Assay to monitor cytotoxicity in HepG2 cells - 0 hour (AID 1224882); note: nearly all actives have a fitted effect of over 35% in size; note: potency is the fitted concentration of half-maximal effect
Method in brief: (§3)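 Cells and non-lytic dye reagent are dispensed together (600 HepG2 cells/well) and incubated 5 h before DMSO compound transfer. Kinetic fluorescence is then recorded in the same wells during 40 h at 37 C.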

[4] = A CellTox Green Cytotoxicity Assay to monitor cytotoxicity in HepG2 cells - 32 hour (AID 1224883); note: nearly all actives have a fitted effect of over 50% in size; note: potency is the fitted concentration of half-maximal effect
Method in brief: as §3

[5] = A CellTox Green Cytotoxicity Assay to monitor cytotoxicity in HEK293 cells - 8 hour (AID 1224884); note: nearly all actives have a fitted effect of over 35% in size; note: potency is the fitted concentration of half-maximal effect
Method in brief: as §2

[6] = qHTS RealTime-Glo MT Cell Viability Assay in HepG2 cells - 16 hour (AID 1224885); note: nearly all actives have a fitted effect of over 50% in size
Method in brief: (§4)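 Tox21 10K library screened in qHTS format on HepG2 cells carrying RealTime-Glo reagents. Compounds were added after a 5 h preincubation, and the luminescent signal from continuous culture was measured repeatedly during 40 h treatment.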

[7] = qHTS RealTime-Glo MT Cell Viability Assay in HEK293 cells - 24 hour (AID 1224886); note: top concentration of the series differs between compounds; nearly all actives have a fitted effect of over 50% in size
Method in brief: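 Luminescence generated by NanoLuc from substrate produced by living HEK293 cells served as the viability signal. Each value reflects the reading at its stated time point during continuous 40 h compound exposure at 37 C.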

[8] = qHTS RealTime-Glo MT Cell Viability Assay in HEK293 cells - 8 hour (AID 1224887); note: top concentration of the series differs between compounds; nearly all actives have a fitted effect of over 50% in size
Method in brief: as §1

[9] = A CellTox Green Cytotoxicity Assay to monitor cytotoxicity in HEK293 cells - 16 hour (AID 1224888); note: nearly all actives have a fitted effect of over 35% in size; note: potency is the fitted concentration of half-maximal effect
Method in brief: as §2

[10] = qHTS RealTime-Glo MT Cell Viability Assay in HepG2 cells - 0 hour (AID 1224889); note: nearly all actives have a fitted effect of over 50% in size
Method in brief: as §4

Structure (SMILES)	Potency [1]	Potency [2]	Potency [3]	Potency [4]	Potency [5]	Potency [6]	Potency [7]	Potency [8]	Potency [9]	Potency [10]	activity change, negative = cytotoxicity [1]	cytotoxicity increase [2]	cytotoxicity [3]	cytotoxicity increase [4]	cytotoxicity increase [5]	activity change, negative = cytotoxic [6]	activity change, negative = cytotoxicity [7]	activity change, negative = cytotoxicity [8]	activity change [9]	activity change, negative = cytotoxicity [10]
c1cnc(N2CCN(Cc3ccc4c(c3)OCO4)CC2)nc1	inactive	inactive	inactive	inactive	inactive	inactive	inactive	inactive	inactive	inactive	–	–	–	–	–	–	–	–	–	–
O=C[C@H](O)[C@@H](O)[C@H](O)[C@H](O)CO	inactive	inactive	inactive	inactive	inactive	inactive	inactive	inactive	inactive	inactive	–	–	–	–	–	–	–	–	–	–
O=C1OC(=O)C2CCCCC12 (stereo not given)	inactive	inactive	inactive	inactive	inactive	inactive	inactive	inactive	inactive	inactive	–	–	–	–	–	–	–	–	–	–
CC(=O)CC(C)(C)C1CCCCC1	inactive	inactive	inactive	inactive	inactive	inactive	inactive	inactive	inactive	inactive	–	–	–	–	–	–	–	–	–	–
C[C@@H]1CCN(C(=O)[C@H](CCCN=C(N)N)NS(=O)(=O)c2cccc3c2NC[C@H](C)C3)[C@@H](C(=O)O)C1	inactive	inactive	inactive	inactive	inactive	inactive	inactive	inactive	inactive	inactive	–	–	–	–	–	–	–	–	–	–
COC(=O)NN	inactive	inactive	inactive	inactive	inactive	inactive	inactive	inactive	inactive	inactive	–	–	–	–	–	–	–	–	–	–
CC(=O)Nc1ccc(S(N)(=O)=O)cc1	inactive	inactive	inactive	inactive	inactive	inactive	inactive	inactive	inactive	inactive	–	–	–	–	–	–	–	–	–	–
NCCCNCCSP(=O)(O)O	–	–	–	–	–	–	–	–	–	–	-1.72% [at 6.97 µM]	-9.01% [at 6.97 µM]	1.75% [at 6.97 µM]	-8.01% [at 6.97 µM]	3.38% [at 6.97 µM]	0.263% [at 6.97 µM]	4.08% [at 6.97 µM]	2.94% [at 6.97 µM]	-4.83% [at 6.97 µM, active compounds read high]	-0.885% [at 6.97 µM]
C=CCOCC(CC)(CO)COCC=C	inactive	inactive	inactive	inactive	inactive	inactive	inactive	inactive	inactive	inactive	–	–	–	–	–	–	–	–	–	–
CN(C)CCCSc1ccccc1NC(=O)/C=C/c1ccccc1	inactive	19 µM (active)	19 µM (active)	19 µM (active)	16.9 µM (active)	inactive	inactive	inactive	16.9 µM (active)	inactive	–	–	–	–	–	–	–	–	–	–
CC(C)NC(=O)NC(C)C	inactive	inactive	inactive	inactive	inactive	inactive	inactive	inactive	inactive	inactive	–	–	–	–	–	–	–	–	–	–
Cc1ccc(=O)n(-c2ccccc2)c1	inactive	inactive	inactive	inactive	inactive	inactive	inactive	inactive	inactive	inactive	–	–	–	–	–	–	–	–	–	–
CCn1ccnc1CC1COc2ccccc2O1 (stereo not given)	inactive	inactive	inactive	inactive	inactive	inactive	inactive	inactive	inactive	inactive	–	–	–	–	–	–	–	–	–	–
CC/C=C\CC/C=C/C(OCC)OCC	inactive	inactive	inactive	inactive	inactive	inactive	inactive	inactive	inactive	inactive	–	–	–	–	–	–	–	–	–	–
O=c1[nH]c(=O)n([C@H]2C[C@H](O)[C@@H](CO)O2)cc1I	inactive	inactive	inactive	inactive	inactive	inactive	inactive	inactive	inactive	inactive	–	–	–	–	–	–	–	–	–	–
c1ccc([C@H]2CN3CCSC3=N2)cc1	inactive	inactive	inactive	inactive	inactive	inactive	inactive	inactive	inactive	inactive	–	–	–	–	–	–	–	–	–	–
O=c1cc(CO)occ1O	inactive	inactive	inactive	inactive	inactive	inactive	inactive	inactive	inactive	inactive	–	–	–	–	–	–	–	–	–	–
CC(C[N+](C)(C)C)OC(N)=O (stereo not given)	inactive	inactive	inactive	inactive	inactive	inactive	inactive	inactive	inactive	inactive	–	–	–	–	–	–	–	–	–	–
CC(C(=O)O)c1ccc(CC2CCCC2=O)cc1 (stereo not given)	inactive	inactive	inactive	inactive	inactive	inactive	inactive	inactive	inactive	inactive	–	–	–	–	–	–	–	–	–	–
CCc1nccnc1CC	–	inactive	–	–	–	–	–	–	–	–	-3.54% [at 15.8 µM]	–	-0.271% [at 15.8 µM]	4.25% [at 15.8 µM]	-4.27% [at 15.8 µM]	-1.18% [at 15.8 µM]	6.29% [at 15.8 µM]	-0.69% [at 15.8 µM]	-4.2% [at 15.8 µM, active compounds read high]	-0.513% [at 15.8 µM]
